Growth data for 16 compounds are collected here from PubChem BioAssay (NCI).

The panel holds about 83,000 compounds, 20% with a hit somewhere; the sample as a whole holds those more often.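 Values shown are percent growth following 48 h exposure of cells in 96-well plates to a single concentration of compound; below 10 was considered active.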 Unmarked numbers belong to inactive results. Activity calls are given as the source filed them.

Some test systems named below: T-47D breast; BT-549 breast; MDA-MB-435 melanoma; SW-620 colon; MCF7 breast; HCT-116 colon; HCC-2998 colon; KM12 colon.
Holding throughout (experiment): NCI-60 one-dose screen, 48 h (100 = growth as untreated, 0 = no growth, -100 = all killed)
What all share (conditions): 10 µM unless noted

Consider `CCOC(=O)/C=C1\S/C(=N\Nc2cc(=O)[nH]c3ccc(OC)cc23)N(c2ccccc2)C1=O`, for which the growth in the assay with T-47D breast is 73.6%; in the assay with BT-549 breast, 99.6%; in the assay with MDA-MB-435 melanoma, 97%; with SW-620 colon, 95.3%; in the assay on MCF7 breast, 69.4%; with HCT-116 colon, 93.9%. For the same compound, the figures for the growth in the assay on HCC-2998 colon and in the assay with KM12 colon were 115% and 91.8%, respectively.
For `O=c1[nH]c(CN2CCN(c3ccccc3)CC2)nc2c(Br)cc(Br)cc12`, the growth is 103% with T-47D breast; 123% in the assay on BT-549 breast; 108% with MDA-MB-435 melanoma; 102% with SW-620 colon; 110% with MCF7 breast; 107% in the assay with HCT-116 colon. Besides, the figures for the growth in the assay with HCC-2998 colon and in the assay on KM12 colon were 101% and 105%, respectively.
Turning to `CN1C(=O)N(C)C2C1NN=c1s/c(=C\c3ccc(F)cc3)c(=O)n12` (stereo not drawn), the growth in the assay on T-47D breast was 13.3%; in the assay on BT-549 breast, 44.2%; with MDA-MB-435 melanoma, -19% (active); in the assay on SW-620 colon, 10.2%; in the assay with MCF7 breast it was 4.25% (active); in the assay with HCT-116 colon, 4.86% (active). The growth with HCC-2998 colon was 57.8%; in the assay with KM12 colon, 18.9%.
For the compound `c1ccc(-c2cn3nc(-c4c[nH]c5ccccc45)sc3n2)cc1`, the growth is 62.6% with T-47D breast; 91.3% in the assay with BT-549 breast; 26.5% in the assay on MDA-MB-435 melanoma; 73.5% in the assay with SW-620 colon; 59.1% in the assay with MCF7 breast; 84.2% in the assay with HCT-116 colon. For the same compound, the growth was 89.6% with HCC-2998 colon and 58.3% in the assay with KM12 colon.
Turning to `C=C(C)Cn1c(SCC(=O)c2cccs2)nc2sc3c(c2c1=O)CCCC3`, the growth in the assay on T-47D breast was 58.7%; in the assay on BT-549 breast it was 81.2%; in the assay on MDA-MB-435 melanoma, 56%; with SW-620 colon, 38.6%; in the assay with MCF7 breast it was 46.7%; in the assay on HCT-116 colon, 29.3%. The growth in the assay on HCC-2998 colon is 76.1%; in the assay with KM12 colon it was 42.9%.
Consider `O=C(Nc1cccc(Cl)c1)Oc1c(Cl)c(Cl)c(Cl)c(Cl)c1Cl`, for which the growth was 80.1% with T-47D breast; 88.5% in the assay with BT-549 breast; 98.7% with MDA-MB-435 melanoma; 100% with SW-620 colon; 84.9% with MCF7 breast; 95.7% in the assay on HCT-116 colon. The growth in the assay on HCC-2998 colon was 119%; in the assay on KM12 colon, 102%.
For the compound `O=C(O)COc1ccc(F)cc1`, the growth in the assay with T-47D breast was 104%; with BT-549 breast, 119%; in the assay with MDA-MB-435 melanoma it was 108%; with SW-620 colon it was 112%; with MCF7 breast it was 95.8%; with HCT-116 colon, 103%. Moreover, the growth in the assay with HCC-2998 colon and in the assay with KM12 colon was 103% throughout.
On to `CN1CCN(Cc2ccc(NC(=O)c3cncc(C#Cc4c(N)ncc5c(F)cccc45)c3)cc2C(F)(F)F)CC1`, for which the growth is -25.2% (active) in the assay on T-47D breast; 12.5% with BT-549 breast; -83% (active) with MDA-MB-435 melanoma; -51.9% (active) in the assay on SW-620 colon; -67.3% (active) in the assay on MCF7 breast; -89.1% (active) in the assay on HCT-116 colon. Moreover, the growth in the assay on HCC-2998 colon is -11.9% (active); in the assay with KM12 colon it was -72.9% (active).
As for `COc1cccc2cc(N(C)c3ncnc4ccccc34)ccc12`, the growth in the assay on T-47D breast is 59.1%; with BT-549 breast, 32.3%; in the assay with MDA-MB-435 melanoma it was 16.6%; with SW-620 colon, 20.5%; in the assay with MCF7 breast it was 6.28% (active); in the assay on HCT-116 colon, 8.07% (active). Also, the growth in the assay with HCC-2998 colon is 21.2%; in the assay on KM12 colon, 5.11% (active).
For `COc1ccc(Cn2cc3c(c2)-c2oncc2CC3)cc1`, the growth is 51.6% in the assay with T-47D breast; 64.3% in the assay with BT-549 breast; -40.8% (active) in the assay on MDA-MB-435 melanoma; 27.2% with SW-620 colon; 35.4% in the assay with MCF7 breast; 29.6% with HCT-116 colon. For the same compound, the growth was 68.1% with HCC-2998 colon and 52.3% in the assay on KM12 colon.
With `C=C1/C(=C\C=C2/CCC[C@]3(C)[C@@H]([C@H](C)CCCC(C)(C)O)CC[C@@H]23)C[C@@H](OC(=O)CBr)C[C@@H]1O`, the growth is 81.7% with T-47D breast; -58.1% (active) with BT-549 breast; 90.4% in the assay with MDA-MB-435 melanoma; 70.7% with SW-620 colon; 34.9% with MCF7 breast; 80.9% with HCT-116 colon. Moreover, the results for the growth in the assay with HCC-2998 colon and with KM12 colon were 107% and 57.9%, respectively.
On to `Cc1cccc(C)c1NC(=O)Nc1ccccc1`, for which the growth in the assay with T-47D breast is 109%; with BT-549 breast, 116%; in the assay on MDA-MB-435 melanoma, 105%; in the assay with SW-620 colon it was 54.1%; in the assay on MCF7 breast, 53.4%; in the assay on HCT-116 colon it was 61.9%. Moreover, the growth was 99.6% in the assay on HCC-2998 colon and 102% in the assay on KM12 colon.
As to `Cc1ccc(-c2nnc(SCc3nc(N)nc(Nc4ccccc4F)n3)n2-c2ccccc2)cc1`, the growth in the assay with T-47D breast is 85%; in the assay on BT-549 breast, 97.9%; with MDA-MB-435 melanoma it was 99.6%; in the assay on SW-620 colon, 93.6%; in the assay on MCF7 breast it was 94.9%; in the assay on HCT-116 colon it was 98.4%. The growth in the assay with HCC-2998 colon is 126%; in the assay on KM12 colon it was 101%.
Consider `O=C(Nc1ccc2c(c1)-c1ccccc1C2)C1CC(=O)N(c2ccc3c(c2)OCO3)C1` (stereo not drawn), for which the growth with T-47D breast was 52.8% [50 µM]; in the assay on BT-549 breast, 80.3% [50 µM]; in the assay with MDA-MB-435 melanoma it was 70.7% [50 µM]; with SW-620 colon, 75.2% [50 µM]; with MCF7 breast, 65.6% [50 µM]; in the assay with HCT-116 colon, 36.8% [50 µM]. For the same compound, the growth with HCC-2998 colon was 81% [50 µM]; in the assay on KM12 colon, 51.2% [50 µM].
Take `Oc1c(Cl)cc(Cl)c2ccc(CN3CCNCC3)nc12`: the growth in the assay on T-47D breast is 43.6%; with BT-549 breast it was 82.2%; with MDA-MB-435 melanoma, 58.6%; in the assay with SW-620 colon, 26.6%; in the assay on MCF7 breast it was 34.4%; in the assay with HCT-116 colon, 32.6%. For the same compound, the growth with HCC-2998 colon is 60.1%; in the assay on KM12 colon, 49.6%.
On to `C=C(C)[C@@H]1CC[C@]2(COCCCNCCCN)CC[C@]3(C)[C@H](CC[C@@H]4[C@@]5(C)CC[C@H](OCCCN)C(C)(C)[C@@H]5CC[C@]43C)[C@@H]12`, for which the growth with T-47D breast was -65.2% (active); in the assay with BT-549 breast, 99.6%; in the assay with MDA-MB-435 melanoma, -91.2% (active); with SW-620 colon, -80.8% (active); in the assay with MCF7 breast, -77.9% (active); in the assay with HCT-116 colon, -82.5% (active). Also, the results for the growth with HCC-2998 colon and in the assay with KM12 colon were -24.8% (active) and -89.8% (active), respectively.
